The structures appear in SMILES notation. The whole screen tested about 1,800 compounds, of which about 710 (39%) were called active. Roughly 28% stayed inconclusive and do not appear here.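 The calls were made as follows: active = luciferase signal rise whose fitted curve crosses a set activity limit at or below the top valid tested dose; inconclusive = flat fit with 30 to 70% rise, or poor fit; inactive = signal falling, flat within 30%, or crossing above top dose.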 Not all results are given here. Measured potencies and affinities stand elsewhere.

This assay can be described thus: luciferase activators in glycosylation-insensitive reporter cells, dose response, counter-screen for N-linked glycosylation inhibitor project, D54 LucT cells, luminescence, cherry pick (AID 624404). The note with it: D54 LucT luciferase reporter counterscreen, 24 h; series mostly up to 19.5 µM.
As to `O=C(NCCN1C(=O)S/C(=C\c2cccc(Cl)c2Cl)C1=O)C1=COCCO1`, the molecule was classed as inactive. Consider `Cc1noc2ncnc(Sc3ccc(Cl)cc3)c12`, for which the call was inactive.

Consider `CCn1c(=O)cc(C(=O)OC)sc1=Nc1ccc(F)c(F)c1`, for which the molecule was classed as inactive.

For the molecule `COC(=O)c1cc(=O)n(Cc2ccco2)c(=Nc2ccc(F)cc2)s1`, the molecule was called inactive. For `CCN(CC(=O)Nc1ccccc1OC)CC(=O)Nc1ccccc1-c1ccccc1` the value was “inactive”; for `CCCc1cc(C(=O)N/N=C/c2ccc(C)o2)c2ccccc2n1`, “inactive”; for `COc1ccc(C(=O)NCCN(C)C)c2nc3ccccc3cc12`, “inactive”. For `O=C(/C=C/c1ccc(-c2ccccc2[N+](=O)[O-])o1)c1ccc(Br)cc1` the value was “inactive”; for `N#Cc1cc2[nH]c3ccccc3c2[n+](-c2ccc([N+](=O)[O-])cc2)c1N`, “inactive”; for `Cn1cnc([N+](=O)[O-])c1Sc1nc2ccccc2[nH]1`, “inactive”.

As to `CCn1c(=O)c2cc(C(=O)NCCN(C)C)sc2c2ccccc21`, the call was inactive.

Regarding `CCN(CC)CCNc1ccc(CO)c2oc3cc(Cl)ccc3c(=O)c12`, the molecule was classed as inactive. As to `CCN(CC)CCNc1ccc(CO)c2oc3ccccc3c(=O)c12`, the molecule was called inactive. Then `Cn1nc(C(F)(F)F)c(/C=N/OC(=O)c2ccccc2Cl)c1SCc1ccc(Cl)cc1`, with “inactive”. Then `Cc1cc(C)nc(/N=C(\N)Nc2ccc(OCCC(C)C)cc2)n1`, with “inactive”. On to `CCCCc1ccc(N/C(N)=N/c2nc(C)cc(C)n2)cc1`, for which the outcome was inactive.

With `O=C(/C=C/c1ccc([N+](=O)[O-])s1)N1CCCCC1`, the molecule was called inactive. For `CC1CN(C(=O)/C=C/c2ccc([N+](=O)[O-])s2)CC(C)O1` (centres undefined) the value was “inactive”; for `COc1ccc(C=C(c2nc3ccccc3s2)c2nc3ccccc3s2)cc1O`, “inactive”. Then `COCC(=O)OC/C(O)=C(\C#N)c1nc2ccccc2[nH]1`, with “inactive”; and `Cc1c(-c2cccc(Cl)c2)nc2ccccc2c1C(=O)OC/C(O)=C(\C#N)c1nc2ccccc2[nH]1`, with “inactive”. For `CC(=O)Nc1cccc(-c2ccnc3c2CC(C(=O)NCc2ccco2)O3)c1` (centres undefined) the value was “inactive”; for `CS(=O)(=O)Nc1cccc(NC(=O)C2Cc3c(-c4ccccc4)ccnc3O2)c1` (centres undefined), “inactive”; for `COc1ccc(NC(=O)C2Cc3c(-c4cccc(C(C)=O)c4)ccnc3O2)cn1` (centres undefined), “inactive”.

In the case of `COc1ccc(CCCNC(=O)C2Cc3c(-c4cccc(C(C)=O)c4)ccnc3O2)cc1` (centres undefined), the call was inactive.

For the molecule `COc1ccc(NC(=O)C2Cc3c(-c4ccc5c(c4)OCO5)ccnc3O2)cc1` (centres undefined), the result was inactive.

For the molecule `COc1ccc2nc(C)cc(Nc3ccc(N4CCOCC4)cc3)c2c1`, the result was inactive. Then `COc1ccc(Nc2cc(C)nc3ccc(OC)cc23)cc1`, with “inactive”; and `CN(C1=C(NC(=O)c2ccc(Cl)cc2)C(=O)c2ccccc2C1=O)c1ccccc1`, with “inactive”; and `CC[C@@H]1CC=C[C@H]2[C@H]1C(=O)N(Cc1ccccc1)[C@H]2c1ccoc1`, with “inactive”. Then `NC(=O)/C=C\C(=O)Nc1cccc(C(F)(F)F)c1`, with “inactive”.

Turning to `O=C(OCn1ncc(Cl)c(Cl)c1=O)c1ccc(C(F)(F)F)cc1`, the call was inactive.

As for `C=CCOc1ccc(C2C(C#N)=C(N)N(Nc3ccccc3)C3=C2C(=O)CCC3)cc1OC` (centres undefined), the molecule was classed as inactive. `COc1cc(-c2cc3nc(NCCOc4ccccc4)ccn3n2)cc(OC)c1OC`: the result was inactive. For `CCOC(=O)/C=C(\C)Sc1cc(=O)oc2ccccc12`, the molecule was classed as inactive.

For the molecule `O=C(N=Nc1c(O)[nH]c2ccc(Br)cc12)c1cc(-c2cccs2)nc2ccccc12`, the outcome was inactive. Then `CCc1ccc(/C=N/NC(=O)c2cc(-c3ccncc3)nc3ccccc23)s1`, with “inactive”.

Consider `C=C(C)Cc1c(C)c(C#N)c2nc3ccccc3n2c1NCCCN(C)C`, for which the outcome was inactive.

`COc1ccc(CCCNC(=O)C2(C)Cc3c(-c4ccc5c(c4)OCO5)ccnc3O2)cc1` (centres undefined): the molecule was classed as inactive. For `COc1cc(C2c3cc4c(cc3OC(Nc3ccc(C(=O)O)cc3)C2C)OCO4)cc(OC)c1OC` (centres undefined) the value was “inactive”; for `Clc1cccc(Cl)c1Cn1cnc2c(NCc3ccco3)ncnc21`, “inactive”. Consider `CCN(CC)Cc1cc(Nc2c3ccccc3nc3c4ccccc4n(C)c23)cc(CN(CC)CC)c1O`, for which the molecule was classed as inactive. For `Cc1ccc2cc(CN(CCCN(C)C)C(=O)NCc3ccccc3)c(=O)[nH]c2c1C` the value was “inactive”; for `COc1ccc2[nH]c3c(N4CCC(O)(c5cccc(C(F)(F)F)c5)CC4)ncnc3c2c1`, “inactive”; for `COc1ccc(CN2C(=O)C(C)Nc3ncnc(N4CCc5ccccc5C4)c32)cc1` (centres undefined), “inactive”. Then `Cc1nc2ccccc2c2oc(C(=O)NCCCN3CC(C)CC(C)C3)cc12` (centres undefined), with “inactive”; and `O=C(NCC1CCCO1)c1cc(-c2ccccc2)on1` (centres undefined), with “inactive”. Then `O=C1C=C(Nc2ccc(Cl)cc2Cl)CC(c2ccco2)C1` (centres undefined), with “inactive”. As to `NC(=O)CC(NC(=O)c1ccc(Br)cc1)c1ccc(N2CCCCCCC2)c([N+](=O)[O-])c1` (centres undefined), the molecule was classed as inactive. On to `NC(=O)CC(NC(=O)Cc1ccc(Cl)cc1)c1ccc(NC2CCN(Cc3ccccc3)CC2)c([N+](=O)[O-])c1` (centres undefined), for which the outcome was inactive. Then `NC(=O)CC(NC(=O)Cc1ccc(Br)cc1)c1ccc(NCc2cc(F)ccc2F)c([N+](=O)[O-])c1` (centres undefined), with “inactive”; and `NC(=O)CC(NC(=O)Cc1ccc(Cl)cc1)c1ccc(NC2CC3CCC2C3)c([N+](=O)[O-])c1` (centres undefined), with “inactive”; and `NC(=O)CC(NC(=O)Cc1ccc(Cl)cc1)c1ccc(NC2CCCC2)c([N+](=O)[O-])c1` (centres undefined), with “inactive”. Then `O=C(CC1Sc2ccccc2NC1=O)NNc1ccc(Cl)c(Cl)c1` (centres undefined), with “inactive”; and `CCCCOc1ccccc1C1CC(=O)NC2=C1C(=O)CCC2` (centres undefined), with “inactive”. Then `CC(C)Nc1ccc(C(CC(N)=O)NC(=O)Cc2ccc(Br)cc2)cc1[N+](=O)[O-]` (centres undefined), with “inactive”; and `COc1ccc(C=CC(=O)c2ccc3cc(OC)c(OC)cc3c2)cc1OC`, with “inactive”. As for `COc1ccc(NC(=O)c2cccc(Oc3ccccc3)c2)cn1`, the outcome was inactive. Then `O=C(NC1CCCCC1)C(c1cccnc1)N(C(=O)CCl)c1cccc(Cl)c1` (centres undefined), with “inactive”; and `Cc1cccc(N2C(=O)CC(N3CCN(C(=O)c4ccccc4)CC3)C2=O)c1` (centres undefined), with “inactive”; and `Cn1c(C(=O)NC2CCCCCC2)cc2c(=O)n(C)c3ccccc3c21`, with “inactive”. For `C[C@H](CO)N1C[C@H](C)[C@@H](CN(C)Cc2ccccc2)Oc2ccc(NC(=O)CCCCCC(=O)Nc3ccccc3N)cc2C1=O` the value was “inactive”; for `Cc1ccc(S(=O)(=O)N(C)C[C@@H]2Oc3ccc(NC(=O)CCC(F)(F)F)cc3CC(=O)N([C@@H](C)CO)C[C@@H]2C)cc1`, “inactive”; for `COc1ccc(CN(C(=O)c2ccc(CN3CCOCC3)o2)C(C(=O)NCC2CCCO2)c2ccc(F)cc2)cc1` (centres undefined), “inactive”. Then `COC(=O)COc1cccc2c(=O)n(CC(=O)NCc3ccccc3)ccc12`, with “inactive”; and `COc1ccc(CC(=O)N/N=C/c2c(C)n(C)c3ccccc23)cc1OC`, with “inactive”; and `C[C@@H]1[C@@H](Sc2ccccc2)CC(=O)O[C@@H]1c1ccc(-c2ccccc2)cc1`, with “inactive”.

`COc1ccc(-c2nc(C(N)=O)c3[nH]c(=O)n(-c4cccc(Cl)c4)c3n2)cc1OC`: the molecule was classed as inactive. For the molecule `COc1ccc(NC(=O)c2oc3ccccc3c2NC(=O)c2ccco2)cc1`, the outcome was inactive. For `COc1ccc(OC)c(S(=O)(=O)Nc2ccc(-c3ccc4nnc(C)n4n3)cc2)c1` the value was “inactive”; for `COc1cc(OC)cc(C(=O)c2c(C)c(C#N)c3ccccn23)c1`, “inactive”. With `CCc1nc(SCC(=O)c2ccc3c(c2)OCCO3)c2ccccc2n1`, the result was inactive.

As to `Cn1c(SCC(=O)Nc2cccc(F)c2)nc2c([nH]c3ccccc32)c1=O`, the call was inactive.

Consider `CC(=O)N1N=C(c2ccccc2)OC1c1ccc([N+](=O)[O-])s1` (centres undefined), for which the outcome was inactive. For `CCOc1cc(CNc2ccc3cn[nH]c3c2)ccc1OC` the value was “inactive”; for `COC(=O)c1cccc(Nc2c3c(nc4ccccc24)CCC3)c1`, “inactive”; for `CC(=O)c1cccc(Nc2cc(C)nc3c(C)cccc23)c1`, “inactive”. Then `Cc1ccc(OCCNC(=O)c2cccc(S(=O)(=O)NCc3ccccc3)c2)cc1`, with “inactive”; and `CCN(CC)CCCNc1nc2cc(OC)c(OC)cc2c2nc(-c3ccccc3)nn12`, with “inactive”; and `Cc1cc(Br)ccc1NC(=O)CCCOc1cc(=O)n(C)c2ccccc12`, with “inactive”.

Regarding `CC(C)CCNC(=O)Cn1c(=O)oc2cc(S(=O)(=O)N3CC(C)CC(C)C3)ccc21` (centres undefined), the call was inactive. Then `Cc1cc(NC(=O)/C=C/C(=O)N(CC(=O)NC2CCCC2)c2ccc(F)cc2)no1`, with “inactive”; and `O=C(/C=C/Sc1ccccc1)c1ccccc1`, with “inactive”.

As for `O=C(/C=C/Sc1ccc(C(F)(F)F)cn1)c1ccccc1`, the outcome was inactive. Then `O=C(CSc1c2c(nc3ccc(Cl)cc13)CCCC2)N1CCN(C(=O)c2ccco2)CC1`, with “inactive”.

Regarding `CCn1c2ccccc2c2cc(NC(=O)c3cc(OC)c(OC)c(OC)c3)ccc21`, the molecule was called inactive. For `COc1ccccc1N1CCN(S(=O)(=O)CCNC(=O)c2cc(OC)c(OC)c(OC)c2)CC1` the value was “inactive”. Then `Cc1cc(N2CCCCC2)nc(NCc2ccccc2)n1`, with “inactive”; and `COCCNc1nc(NCc2ccccc2)nc2ccsc12`, with “inactive”. Then `Cc1cccc2c1NC(=O)/C2=C\C(=O)c1cccs1`, with “inactive”. With `O=C(NCCC1=CCCCC1)C1CCC(CNc2nc(=S)[nH]c3ccccc23)CC1` (centres undefined), the call was inactive.

Consider `COc1cc(NC(=O)c2ccccc2F)ccc1NC(=O)c1cc2ccccc2o1`, for which the outcome was inactive.

For `COC(=O)c1ccccc1-c1ccc(C(c2c(C)[nH][nH]c2=O)c2c(C)[nH][nH]c2=O)o1`, the call was inactive. Then `COc1cc(C2Sc3ccccc3NC3=C2C(=O)OC3)cc(OC)c1OC` (centres undefined), with “inactive”. For `CCc1cccc(NC(=O)c2cc(S(=O)(=O)N(C)C)ccc2N2CCCC2)c1` the value was “inactive”. Then `CCOc1ccc(OCC)c(NC(=O)c2nnn(CC(=O)Nc3cc(C)cc(C)c3)c2N)c1`, with “inactive”. Consider `CCOc1cc(NC(=O)CCl)c(OCC)cc1NC(=O)CCl`, for which the call was inactive. Take `Cc1cnc(NC(=O)c2cc(S(=O)(=O)N(C)C)ccc2N2CCCC2)s1`: the molecule was called inactive. Then `CN(C)/N=C/c1ccc(Sc2ccc([N+](=O)[O-])cc2[N+](=O)[O-])o1`, with “inactive”.

The record behind these values is PubChem BioAssay AID624404 (Broad Institute, 2012).
